In PubChem BioAssay (NCI):
About 83,000 compounds went through this panel and 20% of them were active in at least one assay; those are over-represented in the sample as a whole.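 A percent growth of 40 corresponds to 60% growth inhibition; 0 means no net growth; -100 means all cells died. Active threshold: below 10.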 Calls of active or inactive are those of the source.

How the values were obtained:
Experiment in all cases: NCI-60 one-dose screen, 48 h (100 = growth as untreated, 0 = no growth, -100 = all killed)
Details in all cases: 10 µM unless noted
SK-MEL-2 melanoma = system: SK-MEL-2 melanoma
EKVX NSCLC = system: EKVX NSCLC
SN12C renal = system: SN12C renal
UO-31 renal = system: UO-31 renal
TK-10 renal = system: TK-10 renal
ACHN renal = system: ACHN renal
CAKI-1 renal = system: CAKI-1 renal
CCRF-CEM leukemia = system: CCRF-CEM leukemia
MOLT-4 leukemia = system: MOLT-4 leukemia

Measured: growth

Cc1ccc(C2C3CC4CCCCC4N3[C@@]3(C(=O)Nc4cc(Cl)ccc43)C2C(=O)c2nc3ccccc3[nH]2)cc1 (stereo partly specified)
inactive: SK-MEL-2 melanoma 59.7% | EKVX NSCLC 27.3% | SN12C renal 44.8% | UO-31 renal 19.8% | TK-10 renal 39.6% | ACHN renal 40.5% | CAKI-1 renal 16.5% | CCRF-CEM leukemia 27.8%
active: MOLT-4 leukemia 2.61%

O=C(c1ccccc1)N1N=C(c2ccc(-n3ccc(C(F)(F)F)n3)cc2)CC1c1ccc[nH]1 (stereo unspecified)
inactive: SK-MEL-2 melanoma 97.7% | EKVX NSCLC 88.9% | SN12C renal 98.1% | UO-31 renal 77.8% | TK-10 renal 80.8% | ACHN renal 90.6% | CAKI-1 renal 84.1% | CCRF-CEM leukemia 85.6% | MOLT-4 leukemia 75.8%

COc1ccc(C(=O)/C=C/c2ccc(OCc3ccccc3)c(OC)c2)cc1OC
inactive: SK-MEL-2 melanoma 83.5% | EKVX NSCLC 54.7% | SN12C renal 61.1% | UO-31 renal 43.8% | TK-10 renal 48.4% | ACHN renal 79.8% | CAKI-1 renal 55.5% | CCRF-CEM leukemia 17.4% | MOLT-4 leukemia 44.8%

Cn1/c(=N/NC(N)=S)ccc2ccccc21
inactive: SK-MEL-2 melanoma 117% | EKVX NSCLC 78.1% | SN12C renal 91.3% | UO-31 renal 62.7% | TK-10 renal 113% | ACHN renal 95.2% | CAKI-1 renal 95.7% | CCRF-CEM leukemia 63.9% | MOLT-4 leukemia 48.5%

CN(C)C(C(N)=O)c1ccc(Cl)cc1 (stereo unspecified)
inactive: SK-MEL-2 melanoma 102% | EKVX NSCLC 97.8% | SN12C renal 103% | UO-31 renal 94.2% | TK-10 renal 92.2% | ACHN renal 95.2% | CAKI-1 renal 93.4% | CCRF-CEM leukemia 115% | MOLT-4 leukemia 95.5%

CN1CCN(C(=O)OCc2nc3c(N4CCOCC4)nc(-c4ccccc4)nc3n2C)CC1
active: SK-MEL-2 melanoma -59.9% | EKVX NSCLC -76.7% | SN12C renal -86.8% | UO-31 renal -100% | TK-10 renal -70.1% | ACHN renal -100% | CAKI-1 renal -93.5% | CCRF-CEM leukemia -6.94% | MOLT-4 leukemia -6.95%

CC(=O)c1cc2c(N)c(C(=O)Nc3cncc4ccccc34)sc2nc1C
inactive: SK-MEL-2 melanoma 91.2% | EKVX NSCLC 100% | SN12C renal 95.3% | UO-31 renal 80.1% | TK-10 renal 119% | ACHN renal 97.1% | CAKI-1 renal 83.8% | CCRF-CEM leukemia 104% | MOLT-4 leukemia 90.3%

CS(=O)(=O)c1ccc(-c2cc(-c3nnc(SCC(=O)Nc4ccc(C(=O)/C=C/c5ccc(Cl)cc5)cc4)n3-c3ccccc3)c3ccccc3n2)cc1
inactive: SK-MEL-2 melanoma 107% | EKVX NSCLC 94% | SN12C renal 91.3% | UO-31 renal 72.5% | TK-10 renal 99.3% | ACHN renal 97.6% | CAKI-1 renal 86.2% | CCRF-CEM leukemia 99.6% | MOLT-4 leukemia 90.5%

COC(=O)N[C@H]1CCc2cc(OC)c(OC)c(OC)c2-c2ccc(SC)c(=O)cc21
inactive: SK-MEL-2 melanoma 12.5% | EKVX NSCLC 32.2% | SN12C renal 23.9% | UO-31 renal 44.5% | TK-10 renal 47% | ACHN renal 24.9% | CAKI-1 renal 17% | CCRF-CEM leukemia 15.6%
active: MOLT-4 leukemia 9.69%

CC(C)(C#N)N1CCN(c2ccccc2Cl)CC1
inactive: SK-MEL-2 melanoma 103% | EKVX NSCLC 97.2% | SN12C renal 108% | UO-31 renal 81.8% | TK-10 renal 104% | ACHN renal 109% | CAKI-1 renal 94.5% | CCRF-CEM leukemia 100% | MOLT-4 leukemia 97.8%

Cc1cc2cc3cc(C)c(N)cc3[n+](C)c2cc1N
inactive: EKVX NSCLC 14.3% | UO-31 renal 14% | TK-10 renal 16.2% | ACHN renal 28.5% | CAKI-1 renal 52.7% | CCRF-CEM leukemia 18.8%
active: SK-MEL-2 melanoma -21.9% | SN12C renal 8.73% | MOLT-4 leukemia 5.32%

O=C(Nc1nc2ccc(S(=O)(=O)Nc3ccc(C4(C(F)(F)F)CC4)cc3)cc2[nH]1)c1cnccn1
inactive: SK-MEL-2 melanoma 56.3% | EKVX NSCLC 65.3% | SN12C renal 44.9% | UO-31 renal 40.3% | TK-10 renal 65.9% | ACHN renal 43.5% | CAKI-1 renal 28.6% | CCRF-CEM leukemia 19.9% | MOLT-4 leukemia 38.7%

C=C(C)[C@@H]1CC[C@]2(CO)CC[C@]3(C)[C@H](CC[C@@H]4[C@@]5(C)CCCNC(C)(C)[C@@H]5CC[C@]43C)[C@@H]12
inactive: SK-MEL-2 melanoma 78.8% | EKVX NSCLC 63.3% | SN12C renal 45.9% | UO-31 renal 53.8% | TK-10 renal 80.8% | ACHN renal 50.2% | CAKI-1 renal 38.4% | CCRF-CEM leukemia 12.4%
active: MOLT-4 leukemia 4.4%

Cn1c(COC(=O)NCCn2ccnc2)nc2c(N3CCOCC3)nc(-c3ccccc3)nc21
active: SK-MEL-2 melanoma -69.6% | EKVX NSCLC -64.5% | SN12C renal -90.3% | UO-31 renal -100% | TK-10 renal -83.3% | ACHN renal -100% | CAKI-1 renal -94.2% | CCRF-CEM leukemia -17.9% | MOLT-4 leukemia -10.3%

CC1=CC2(C)/C=C(C)/C=C\CC(O)/C=C3/C=CC(=C4C(=O)OC2(CC1C)C4=O)OC3 (stereo unspecified)
inactive: EKVX NSCLC 34.8%
active: SK-MEL-2 melanoma -89.2% | SN12C renal -40.8% | UO-31 renal -53% | TK-10 renal -86.8% | ACHN renal -94.7% | CAKI-1 renal -89.5% | CCRF-CEM leukemia -39.4% | MOLT-4 leukemia -35.1%

c1ccc(-c2nn(-c3ccccc3)[n+](-c3ccccc3-c3ccccc3)n2)cc1
inactive: EKVX NSCLC 11.7% | SN12C renal 12.9% | UO-31 renal 80.1% | TK-10 renal 26% | ACHN renal 56% | CAKI-1 renal 88.2% | CCRF-CEM leukemia 17.2% | MOLT-4 leukemia 22.9%
active: SK-MEL-2 melanoma -15.8%

Cc1ccc(S(=O)(=O)Nc2ccc(Cl)cc2)cc1
inactive: SK-MEL-2 melanoma 135% | EKVX NSCLC 90.4% | SN12C renal 94.3% | UO-31 renal 82.1% | TK-10 renal 118% | ACHN renal 99.8% | CAKI-1 renal 82.3% | CCRF-CEM leukemia 95.8% | MOLT-4 leukemia 105%

CN1CCCC1=Nc1ccccc1
inactive: SK-MEL-2 melanoma 114% | EKVX NSCLC 103% | SN12C renal 95.5% | UO-31 renal 92.2% | TK-10 renal 107% | ACHN renal 115% | CAKI-1 renal 94.6% | CCRF-CEM leukemia 105% | MOLT-4 leukemia 101%

CCCCOc1ccc(/C=N/Nc2cc(C)nc3ccc(Cl)cc23)cc1
active: SN12C renal -81.6% | UO-31 renal -96.1% | ACHN renal -95.5% | CCRF-CEM leukemia -5.7% | MOLT-4 leukemia -36.9%
inactive: SK-MEL-2 melanoma 67.6% | EKVX NSCLC 60% | TK-10 renal 36.8% | CAKI-1 renal 35.1%

O=C(Nc1cccc(Cl)c1)c1cc(Cl)ccc1O
inactive: TK-10 renal 13.4% | CCRF-CEM leukemia 12.9%
active: SK-MEL-2 melanoma -17.7% | EKVX NSCLC 7.96% | SN12C renal -0.418% | UO-31 renal 7.54% | ACHN renal -0.748% | CAKI-1 renal -7.81% | MOLT-4 leukemia 4.18%

C=C(C)[C@@H]1CC[C@]2(C(=O)NCC(=O)OC)CC[C@]3(C)[C@H](CC[C@@H]4[C@@]5(C)Cc6c([nH]c7ccccc67)C(C)(C)[C@@H]5CC[C@]43C)[C@@H]12
inactive: SK-MEL-2 melanoma 78.2% | EKVX NSCLC 71.5% | SN12C renal 70.9% | UO-31 renal 65.1% | TK-10 renal 89.3% | ACHN renal 60.5% | CAKI-1 renal 58.6% | CCRF-CEM leukemia 57.2% | MOLT-4 leukemia 40.9%

N#CC1=C(N)Oc2c(ccc3ccccc23)C1c1ccc([N+](=O)[O-])cc1 (stereo unspecified)
inactive: SK-MEL-2 melanoma 86% | EKVX NSCLC 76.9% | SN12C renal 90.4% | UO-31 renal 54.7% | TK-10 renal 145% | ACHN renal 90.3% | CAKI-1 renal 41.6% | CCRF-CEM leukemia 66.9% | MOLT-4 leukemia 58.6%

O=C1CCCN1c1cccc2cccnc12
inactive: SK-MEL-2 melanoma 104% | EKVX NSCLC 91.5% | SN12C renal 102% | UO-31 renal 81.2% | TK-10 renal 88.5% | ACHN renal 102% | CAKI-1 renal 91.9% | CCRF-CEM leukemia 107% | MOLT-4 leukemia 102%

Cc1cc2nc(-c3ccccc3)c(-c3ccccc3)nc2cc1C
inactive: SK-MEL-2 melanoma 107% | EKVX NSCLC 89.2% | SN12C renal 92.8% | UO-31 renal 113% | TK-10 renal 125% | ACHN renal 114% | CAKI-1 renal 98.7% | CCRF-CEM leukemia 99.4% | MOLT-4 leukemia 89%

CC(C)(C)OC(=O)N1CCN(c2ccc(N)cc2)C(=O)C1
inactive: SK-MEL-2 melanoma 111% | EKVX NSCLC 98.6% | SN12C renal 96.2% | UO-31 renal 87.4% | TK-10 renal 126% | ACHN renal 103% | CAKI-1 renal 98.3% | CCRF-CEM leukemia 107% | MOLT-4 leukemia 101%

O=C(Cc1ccc(/C=C/C(=O)c2ncc[nH]2)cc1)Nc1ccc(C(F)(F)F)cc1
active: UO-31 renal -41.7% | CCRF-CEM leukemia -9.03% | MOLT-4 leukemia 6.36%
inactive: SK-MEL-2 melanoma 100% | EKVX NSCLC 71.8% | SN12C renal 29.5% | TK-10 renal 87.5% | ACHN renal 56% | CAKI-1 renal 68.7%

O=C1OC(=O)C2C1CC=CC2c1ccccc1 (stereo unspecified)
inactive: SK-MEL-2 melanoma 97.3% | EKVX NSCLC 90.9% | SN12C renal 87.6% | UO-31 renal 88.9% | TK-10 renal 102% | ACHN renal 104% | CAKI-1 renal 102% | CCRF-CEM leukemia 84.2% | MOLT-4 leukemia 90.6%

Cc1ccccc1CNc1ccc(N2CCOCC2)cc1
inactive: SK-MEL-2 melanoma 102% | EKVX NSCLC 104% | SN12C renal 96.3% | UO-31 renal 107% | TK-10 renal 95.3% | ACHN renal 108% | CAKI-1 renal 99.1% | CCRF-CEM leukemia 112% | MOLT-4 leukemia 101%

Cc1n[nH]c(C)c1-c1c(C)n[nH]c1C
inactive: SK-MEL-2 melanoma 29.9% | EKVX NSCLC 18.2% | TK-10 renal 13% | CCRF-CEM leukemia 12.3%
active: SN12C renal 9.52% | UO-31 renal -0.471% | ACHN renal -47.7% | CAKI-1 renal -36% | MOLT-4 leukemia 0.721%
